IL-1B inflam inh – blocks inflammasome-driven IL-1 beta release; THP-1 LPS/ATP IL-1B secretion, AlphaLISA, 16 h; stronger effect = lower value; activity change, % at 57.5 µM; actives 4.7% (n = 360,000); AID 743279; in the data active = activity change below about -50%; inconclusive = mostly about -30% to -49%; also: % is scaled to controls: 0 for no effect and ±100 for the full control effect
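THP-1 cells pretreated 1 hr with compounds (up to 57.5 uM final), then stimulated with LPS (250 ng/mL final) plus ATP (1.25 mM final); secreted IL-1B measured by AlphaLISA after 16 hr, decreased signal indicating inhibition.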
S-ASM inh – human S-ASM enzyme inhibition; actives 0.006% (n = 340,000); placental ASM, HMU-PC fluorogenic substrate, 60 min; Potency, µM (series often up to 57.5 µM), for inactives: top-dose activity change, negative = inhibition, hits mostly inhibitors; P17405; also: potency is read from the fitted curve at half-maximal effect
Target sequence (P17405 47-631 limits assumed): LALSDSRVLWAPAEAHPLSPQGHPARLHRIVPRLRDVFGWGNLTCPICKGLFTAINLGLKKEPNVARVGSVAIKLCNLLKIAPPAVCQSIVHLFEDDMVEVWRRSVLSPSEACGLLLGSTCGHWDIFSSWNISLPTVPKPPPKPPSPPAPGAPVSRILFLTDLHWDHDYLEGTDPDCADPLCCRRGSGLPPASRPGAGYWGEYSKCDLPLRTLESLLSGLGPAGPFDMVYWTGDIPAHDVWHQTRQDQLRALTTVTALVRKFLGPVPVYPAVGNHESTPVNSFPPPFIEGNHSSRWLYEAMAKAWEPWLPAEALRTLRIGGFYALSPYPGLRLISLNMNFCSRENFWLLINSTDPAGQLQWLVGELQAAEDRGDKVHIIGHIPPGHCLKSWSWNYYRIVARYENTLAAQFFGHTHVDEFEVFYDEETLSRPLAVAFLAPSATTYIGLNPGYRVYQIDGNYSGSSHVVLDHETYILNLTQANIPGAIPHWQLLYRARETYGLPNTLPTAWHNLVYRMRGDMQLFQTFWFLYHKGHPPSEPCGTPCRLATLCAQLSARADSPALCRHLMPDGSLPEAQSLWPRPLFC
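HMU-PC0 cleavage (9 uM final) by human placental ASM, 60 min at 37 °C following 10 min compound exposure at RT; stopped at pH 10, fluorescence Ex 386/Em 447 nm.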
TDP1 cell CPT – DT40-hTDP1 cell growth loss with CPT; AID 686979; actives 12% (n = 420,000); Potency, µM (highest dose often 46.2 µM), for inactives: at the highest dose activity change, negative = growth inhibition, usual class: inhibitors; chicken DT40 Tdp1-/-;hTDP1 cells + 20 nM CPT, ATP luminescence, 48 h; also: potency is read from the fitted curve at half-maximal effect; % is scaled to controls: 0 for no effect and ±100 for the full control effect; nearly all actives have a fitted effect of over 55% in size
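Chicken DT40 Tdp1-/- cells complemented with human TDP1, 400 cells/well, exposed to compounds plus 20 nM camptothecin for at least 48 h at 37 C; viability read as ATP content by CellTiter-Glo luminescence.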
HepG2 tox – counter-screen for TGF-b inhibitors: cytotoxicity in HepG2 cells; HepG2 CAGA-GFP viability, ATP luminescence, 18 h; Potency, µM (titrated, usually from 46.1 µM), for inactives: top-dose activity change, negative = cytotoxicity, usual class: cytotoxic; actives 0.76% (n = 410,000); also: potency is read from the fitted curve at half-maximal effect
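HepG2 CAGA-GFP cells (1000/well, DMEM with 1% FBS) received compound, then TGF-beta at 500 pg/mL final, and were incubated 18 hours at 37 degrees C. Viability was read by CellTiter-Glo luminescence. Media-only wells were set as complete cell-killing and DMSO as no toxicity.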
TGFb inhibitor – blocks TGF-b signaling | actives 1.2% (n = 410,000) | AID 588855 | Potency, µM (highest dose often 46.1 µM), without a hit: at the highest dose activity, negative = inhibition, usual class: inhibitors | HepG2 CAGA-GFP TGF-b/SMAD3 reporter, GFP fluorescence, 18 h; TGF-beta stimulated, 500 pg/mL final; also: potency is read from the fitted curve at half-maximal effect; % is scaled to controls: 0 for no effect and ±100 for the full control effect; nearly all actives have a fitted effect of over 65% in size
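Smad-responsive CAGA-GFP expression was quantified in HEPG2 cells exposed to compounds and 500 pg/mL final TGF-beta for 18 h at 37 degrees C; unstimulated wells defined full inhibition.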
TDP1 cell noCPT – qHTS for Inhibitors of human tyrosyl-DNA phosphodiesterase 1 (TDP1): qHTS in cells in absence of CPT; DT40 Tdp1-/- hTDP1 cells, no CPT, ATP luminescence, 48 h; Potency, µM (doses to about 46.2 µM), without a hit: top-dose activity change, negative = growth inhibition, usual class: inhibitors; actives 15% (n = 420,000); AID 686978, 2013; also: potency is read from the fitted curve at half-maximal effect; % is scaled to controls: 0 for no effect and ±100 for the full control effect; nearly all actives have a fitted effect of over 55% in size
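Camptothecin absent (DMSO only). Human TDP1-complemented DT40 knockout cells, 400 cells/well, 37 °C for minimum 48 hr; ATP measured via CellTiter-Glo, 30 min dark incubation, luminescence.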
Numbers without * were called inactive; ? = inconclusive; / = no result shown; ! = not confirmed by another sample; [ ] = remark or other dose. Only some compounds are listed: those with a hit (about 19% of all), similar ones and a draw of the others. Unless noted, calls follow the shape of the dose curve; as a rule, active = well fitted curve in the direction sought with a large enough effect; inconclusive = small, poorly fitted or top-dose-only effect, or another doubt; inactive = no such curve, though single readings can be large; an effect the other way counts as inactive or inconclusive.

SMILES	IL-1B inflam inh	S-ASM inh	TDP1 cell CPT	HepG2 tox	TGFb inhibitor	TDP1 cell noCPT
Cc1onc(-c2ccccc2Cl)c1C(=O)NCCn1c(C)cc2ccccc21	-10	-8%	?	-12%	-1%	29µM*
CCN(CCO)CCCC(C)Nc1ccnc2cc(Cl)ccc12 (stereo not given)	/	/	2.6µM*	/	/	4.1µM*!
COc1ccc(C(=O)Oc2cccc(Nc3ncnc4ccccc34)c2)cc1OC	0	-19%	?	0%	-2%	18µM*
CC(C)C[C@H]1CNC(=S)N1C[C@H]1CCCN1C[C@H](Cc1ccc(O)cc1)N1C[C@H](CC(C)C)N(CCc2ccccc2)C1=S	-63*	/	?	-4%	?	21µM*
COc1cc(C2c3c(-c4ccc(C)cc4)n[nH]c3C(=O)N2c2ccc(F)cc2)ccc1O (stereo not given)	/	/	?	-51%	11µM*	?
Cc1cc(C)n2c(Nc3ccc4c(c3)OCCO4)c(CCc3ccccc3)nc2n1	10	/	8.2µM*	/	/	5.8µM*
OCC1(Cc2ccccc2)CCN(C2CCN(c3ccc(F)c(F)c3)CC2)CC1	-118*	4%	-29%	-15%	1%	12µM*
Cc1ccc(S(=O)(=O)CC(=O)N(CCCN(C)C)c2nc3ccc(C)cc3s2)cc1	-55*	-2%	3%	-39%	0%	-4%
CCC1(c2ccccc2)NC(=O)N(CC(=O)Nc2cc(S(=O)(=O)N3CCCCC3)ccc2OC(C)C)C1=O (stereo not given)	?	-3%	23µM*	12%	-1%	?
Cc1ccc(-c2nsc(NC(=O)c3oc4cc(C)c(Cl)cc4c3C)n2)cc1	/	/	-1%	4%	-10%	-3%
O=C(CN1CCN(c2cccc(Cl)c2)CC1)NC1CCCc2ccccc21 (stereo not given)	-73*	-3%	?	-1%	-2%	?
COc1cccc(COC(=O)c2ccc(-c3nnn(Cc4ccccc4)n3)cc2)c1	/	/	-13%	19%	15%	-14%
COc1ccc2c(c1)C/C(=C\c1ccc(N(C)C)cc1)C2=O	/	/	?	-25%	183%	?
COc1ccccc1CNC(=O)C(C)n1ccc2cc(S(=O)(=O)N3CCCC3)ccc21 (stereo not given)	/	/	?	-8%	10%	?
O=C(CN1CCN(CC(=O)Nc2ccc3c(c2)OC2(CCCCC2)O3)CC1)Nc1cccc(F)c1	/	-9%	23µM*	-10%	?	16µM*
COC(=O)[C@@]1(Cc2ccc(F)cc2)[C@H]2c3cc(C(=O)N(C)C)n(Cc4ccc(OC)c(OC)c4)c3C[C@H]2CN1C(=O)c1ccccc1	-2	7%	?	3%	13%	?
CC(=O)C1CCC2C3CC(C)=C4CC(O)CCC4(C)C3CCC12C (stereo not given)	-99*	0%	3%	-10%	-1%	21µM*
Nc1nc2c(ncn2C2OC(CO)CC2O)c(=O)[nH]1 (stereo not given)	/	/	0.92µM*	/	/	1.5µM*
O=C(c1ccccc1Sc1cccc2ccccc12)N1CCOCC1	-1	-1%	13µM*	-5%	-7%	21µM*
Cc1ccccc1-c1csc(C(O)(c2ccccc2)C(F)(F)F)n1 (stereo not given)	0	/	?	-82%	?	?
Cc1nn(-c2ccc(F)cc2)c(Cl)c1C(=O)OC(C)C(=O)N(C)C1CCCCC1 (stereo not given)	-21	-1%	?	-38%	?	12µM*
CC(=O)Nc1cc(-c2cccc(C(=O)NCCO)c2)cn2c(-c3ccc(F)c(Cl)c3)cnc12	1	/	29µM*	-41%	-20%	23µM*
CCOC(=O)c1c(NC(=O)CC)sc(C(=O)N2CCCCC2)c1C	-8	-1%	-2%	-21%	-11%	-13%
CC1(C)CC(=O)c2cc(-c3nc(-c4ccccc4)cs3)c(=O)[nH]c2C1	/	/	9.2µM*	7%	0%	13µM*
O=C(NC1CCCCCC1)C(Cc1ccccc1)n1cccc1 (stereo not given)	-62*	0%	?	-11%	-4%	?
SMILES	IL-1B inflam inh	S-ASM inh	TDP1 cell CPT	HepG2 tox	TGFb inhibitor	TDP1 cell noCPT
CC1(C)CC(=O)C2=C(C1)c1c(ccc3ccccc13)NC2c1cc([N+](=O)[O-])cc([N+](=O)[O-])c1O (stereo not given)	-11	6%	?	6%	?	?
O=C(c1cccc2ccccc12)C1CCCN(C(=O)CCc2cnccn2)C1 (stereo not given)	14	-3%	?	12%	-3%	8.2µM*
COC(=O)c1ccc(CO/N=C/c2ccc(OC)cc2)o1	-17	4%	10%	19%	-1%	-10%
COC(=O)c1ccccc1NC(=O)c1sc2nc(C)cc(C)c2c1NC(=O)c1ccccc1Cl	/	/	/	1%	7%	/
Nc1[nH]c(=S)[nH]c(=O)c1N	/	/	3%	3%	-14%	8%
OCCNc1nc(Nc2ccccc2)nc2ccccc12	/	9%	10µM*	-5%	?	13µM*
Cc1cccc(C)c1NC(=O)c1cccc2c1-c1ccccc1C2=O	1	-2%	?	-17%	-2%	?
CC(Oc1ccc(C#N)cc1)C(=O)Nc1ccc(-n2cnnn2)cc1 (stereo not given)	8	1%	-5%	-4%	10%	-14%
COc1ccc(CN2CCOc3ccc(CN4CCC(Oc5cccnc5)CC4)cc3C2)cc1	/	/	21µM*	/	/	-29%
CCCCc1nnc(NC(=O)CCS(=O)(=O)c2ccc(C)cc2)s1	6	4%	13µM*	2%	-20%	?
c1ccc(CN2CCN(c3ncnc4c3cnn4-c3ccccc3)CC2)cc1	/	/	16µM*	11%	26%	18µM*
CCCC1CCC(C(=O)Nn2c(C)nc3ccccc3c2=O)CC1 (stereo not given)	10	1%	-20%	-18%	-10%	?
Cc1nn(-c2ccccc2)c(C)c1/C=N/NC(=O)c1cc(-c2cccs2)[nH]n1	74	-29%	0.82µM*	-22%	?	0.0082µM*
C[C@@H]1COC(=O)[C@@H](CC(=O)OC(C)(C)C)C/C=C\C[C@@H](CC(=O)N[C@H](CO)Cc2ccccc2)C(=O)N1	7	1%	-15%	11%	2%	-23%
CCCOc1ccc(C(=O)Nc2ccc3oc(-c4ccc5ccccc5c4)nc3c2)cc1	/	/	6%	11%	-23%	-7%
CCOc1cc(C#N)c(NC(=O)c2ccc(OC)c(S(=O)(=O)N3CCN(c4ccccc4)CC3)c2)cc1OCC	/	/	?	-42%	0%	?

Bioassay records deposited in PubChem by National Center for Advancing Translational Sciences (NCATS).
